The results in this text go back to PubChem BioAssay (NCI).

Compounds without any hit were thinned out: in the full panel of roughly 83,000, 20% have a hit.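 Plates (96-well) were seeded with cells, treated with compound at one concentration, and incubated for 48 hours before percent growth was determined.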 Activity calls are given as the source filed them. The calls were made as follows: active = growth percent below 10; inactive = the rest.

For this test, the system named is DU-145 prostate. Nature of the test: NCI-60 one-dose screen, 48 h (100 = growth as untreated, 0 = no growth, -100 = all killed). The following applies: 10 µM unless noted.
Consider `COc1cc(C(=O)/C=C/c2c(-c3ccc(F)cc3)nc3sccn23)cc(OC)c1OC`, for which the growth is 27.4% (inactive).

For the compound `Nc1nc(N)c2c(n1)NC(c1ccc(F)cc1)C1CCc3ccccc3C1=N2` (configuration not stated), the growth is 62.1% (inactive).

As to `COc1ccc(-c2cc(-c3ccc(Cl)cc3)nc(NCCCCNc3ccnc4cc(Cl)ccc34)n2)cc1`, the growth is 98.8% (inactive).

Regarding `Cc1cc(C)nc(SCC(=O)Nc2cccc(N=Cc3ccccc3O)c2)n1`, the growth was 104% (inactive).

Regarding `O=C(Nc1ccc(Nc2ccncc2)cc1)c1ccc([N+](=O)[O-])cc1`, the growth is 68.7% (inactive).

Take `O=C1COCCN1c1ccc(NCc2cn(Cc3cccc4ccccc34)c3ccccc23)cc1`: the growth is 98.7% (inactive).

`O=C1/C(=C\c2cccn2Cc2ccccc2)c2ccccc2N1c1c(Cl)cccc1Cl`: the growth is 95.2% (inactive).

`CCCCCN(CCCCC)CCCCCCCCN1CCCc2ccccc21`: the growth is 101% (inactive).

As for `CC(C)CSc1ncnc2nc[nH]c12`, the growth was 100% (inactive).

Regarding `CCN(CC)CCCC(C)Nc1ccnc2cc(Cl)c(SCc3ccccc3)cc12` (configuration not stated), the growth is 25.4% (inactive).

Consider `O=C(Nc1ccc(C(=O)/C=C/c2ccc(N3CCOCC3)cc2)cc1)Nc1ccc([N+](=O)[O-])cc1`, for which the growth was 98% (inactive).

Consider `Cc1ccc(-c2cn(C/C=C3\C=CN(S(=O)(=O)c4ccccc4)CC3)nn2)cc1`, for which the growth was 118% (inactive).

For `CCOc1ccc2sc(NS(=O)(=O)c3ccc(N)cc3)nc2c1`, the growth was 119% (inactive).

As to `O=C(NCCCNC(=O)OCc1ccc2c(Br)cc(Br)c(O)c2n1)OCc1ccc2c(Br)cc(Br)c(O)c2n1`, the growth was -80.8% (active).

Turning to `C=CCc1nc2ccccc2s1`, the growth was 114% (inactive).

As to `CCN(CC)CCCNCc1cc(-c2ccccc2)nc2ccccc12`, the growth was 16.6% (inactive).

`C=C(C)[C@@H]1CC[C@]2(C(N)=O)CC[C@]3(C)[C@H](CC[C@@H]4[C@@]5(C)C/C(=C/c6cccnc6)C(=O)C(C)(C)[C@@H]5CC[C@]43C)[C@@H]12`: the growth is 24.6% [100 µM] (inactive).

In the case of `COC(=O)C(=Cc1ccccc1[N+](=O)[O-])C(=O)OC`, the growth was -45.6% (active).

Consider `CCOC(CNC(=O)c1cccc([N+](=O)[O-])c1)OCC`, for which the growth was 100% (inactive).

Turning to `Cc1ccc(-c2cc(O)c(-c3ccc(C)cc3C)cc2O)c(C)c1`, the growth was 80% (inactive).

Consider `Fc1cc2[nH]ncc2c2c3c(c(-c4cn[nH]c4)nc12)CCCC3`, for which the growth is 7.37% (active).

For `O=C(CCN1CCCCC1)c1ccc(Cl)cc1`, the growth is 106% (inactive).

Turning to `CCOC(=O)C1=C(C(=O)c2ccc(Br)cc2)C(c2ccc(Br)cc2)NC(=S)N1` (configuration not stated), the growth is 113% (inactive).

With `Cn1cc(-c2noc(-c3cn(C)c4ncc(F)cc34)n2)c2cc(Cl)ccc21`, the growth was 80.3% (inactive).

Consider `O=[N+]([O-])c1cc([N+](=O)[O-])c(NN=C(c2ccc(O)cc2)c2ccc(O)cc2)cc1Cl`, for which the growth is -77.9% (active).

Consider `NNC(=O)c1ccc(C(=O)NN)cc1`, for which the growth was 109% (inactive).

On to `CN(C)CCOc1ccc(/C(=C(/CCCl)c2ccccc2)c2ccccc2)cc1`, for which the growth is 49.6% (inactive).

For the compound `CC(=O)Nc1ccc2nc3ccc(NC(C)=O)cc3[n+](-c3ccccc3)c2c1`, the growth is 117% (inactive).

Consider `COc1ccc(/C=C(/C(=O)c2ccc(Cl)cc2)C(=O)C(F)(F)F)cc1`, for which the growth is 99.2% (inactive).

As to `COc1cc2c(c(OC)c1)C1c3cc(OC)ccc3NC(=O)N1CC2` (configuration not stated), the growth is 102% (inactive).

Consider `COc1ccc(C=C2c3ccccc3-c3ccccc32)cc1`, for which the growth is 84.6% (inactive).

In the case of `O=S(=O)(c1ccc(N/N=C\c2ccccc2Cl)cc1)c1ccc(N/N=C/c2ccccc2Cl)cc1`, the growth was 92.1% (inactive).

With `CSc1nc(N)c(N=Nc2ccc(S(=O)(=O)Nc3nnc(C)s3)cc2)c(=O)[nH]1`, the growth was 101% (inactive).

For `C=C(C)[C@@H]1CC[C@]2(C)[C@H](CC=C3[C@@H]4[C@@H](C)[C@H](C)CC[C@]4(C(N)=O)CC[C@]32C)[C@@]1(C)CCC#N`, the growth was -0.419% [100 µM] (active).

For the compound `CCOC(=O)CC(c1ccccc1)C(C#N)c1ccccc1` (configuration not stated), the growth was 104% (inactive).

As for `Clc1ccc(/C=N/Nc2nc3ccccc3s2)c(Cl)c1`, the growth is 97.9% (inactive).

For the compound `CC1(C)CC[C@]2(C(=O)O)CC[C@]3(C)[C@H](CC[C@@H]4[C@@]5(C)CCC(=O)C(C)(C)[C@@H]5CC[C@]43C)[C@H]2[C@H]1OC(=O)C(F)(F)F`, the growth was -53.4% [100 µM] (active).
